# Laboratory results reported in the supplement of paper PMC12282887.
# ± gives the standard deviation of the averaged measurements.
# Experiments:
# Assay in all cases: promoter activity interaction Z-score (Lux/OD deviation from empty-vector control); higher = stronger promoter induction by the compound
# [1] = tested on: E. coli BW25113 acrABp lux reporter
# Summary of the method: (§1)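 E. coli BW25113 luxCDABE reporter strains grew at 37°C in 40 µl LB Lennox in 384-well plates, with OD600 and luminescence read every 30 min for 12 h. After integration over 0–8 h for wild type or 1–9 h for deletion strains, wells under 10% of the median growth value were removed. Each score is the Z-transformed residual of growth-normalised luminescence fitted against a control.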
# [2] = tested on: E. coli BW25113 marRABp lux reporter
# Summary of the method: as §1
# [3] = tested on: E. coli BW25113 micFp lux reporter
# Summary of the method: as §1
# [4] = tested on: E. coli BW25113 ompFp lux reporter
# Summary of the method: as §1
# [5] = tested on: E. coli BW25113 robp lux reporter
# Summary of the method: as §1
# [6] = tested on: E. coli BW25113 soxSp lux reporter
# Summary of the method: as §1
# [7] = tested on: E. coli BW25113 tolCp lux reporter; conditions: 3.1 µg/ml
# Summary of the method: as §1
# [8] = 3.1 µg/ml, genetic background: wild type
# [9] = 3.1 µg/ml, genetic background: ΔmarA
# [10] = 3.1 µg/ml, genetic background: Δrob
# [11] = 3.1 µg/ml, genetic background: ΔsoxS
# [12] = 6.1 µg/ml, genetic background: wild type
# [13] = 6.1 µg/ml, genetic background: ΔmarA
# [14] = 6.1 µg/ml, genetic background: Δrob
# [15] = 6.1 µg/ml, genetic background: ΔsoxS
# [16] = 12.2 µg/ml, genetic background: wild type
# [17] = 12.2 µg/ml, genetic background: ΔmarA
# [18] = 12.2 µg/ml, genetic background: Δrob
# [19] = 12.2 µg/ml, genetic background: ΔsoxS
# [20] = 24.5 µg/ml, genetic background: wild type
# [21] = 24.5 µg/ml, genetic background: Δrob
# [22] = 24.5 µg/ml, genetic background: ΔsoxS
# [23] = 24.5 µg/ml, genetic background: ΔmarA
structure (smiles),measurement,setting,value
COc1ccc(C[C@H](N)C(=O)N[C@H]2[C@@H](O)[C@H](n3cnc4c(N(C)C)ncnc43)O[C@@H]2CO)cc1 [Puromycin],promoter activity interaction Z-score,[1]; [8],-0.169 ± 0.22
same,promoter activity interaction Z-score,[1]; [9],0.738 ± 0.17
same,promoter activity interaction Z-score,[1]; [10],0.211 ± 0.055
same,promoter activity interaction Z-score,[1]; [11],0.2622 ± 0.0026
same,promoter activity interaction Z-score,[1]; [12],-0.104 ± 0.052
same,promoter activity interaction Z-score,[1]; [13],0.582 ± 0.0062
same,promoter activity interaction Z-score,[1]; [14],0.153 ± 0.24
same,promoter activity interaction Z-score,[1]; [15],0.199 ± 0.57
same,promoter activity interaction Z-score,[1]; [16],-0.0259 ± 0.33
same,promoter activity interaction Z-score,[1]; [17],-0.302 ± 0.48
same,promoter activity interaction Z-score,[1]; [18],0.308 ± 0.44
same,promoter activity interaction Z-score,[1]; [19],0.649 ± 0.26
same,promoter activity interaction Z-score,[1]; [20],3.35 ± 1.5
same,promoter activity interaction Z-score,[1]; [21],3.54
same,promoter activity interaction Z-score,[1]; [22],0.855
same,promoter activity interaction Z-score,[2]; [8],0.00293 ± 0.13
same,promoter activity interaction Z-score,[2]; [9],0.189 ± 0.15
same,promoter activity interaction Z-score,[2]; [10],0.309 ± 0.18
same,promoter activity interaction Z-score,[2]; [11],0.0658 ± 0.096
same,promoter activity interaction Z-score,[2]; [12],0.213 ± 0.31
same,promoter activity interaction Z-score,[2]; [13],0.623 ± 0.33
same,promoter activity interaction Z-score,[2]; [14],0.273 ± 0.14
same,promoter activity interaction Z-score,[2]; [15],0.534 ± 0.15
same,promoter activity interaction Z-score,[2]; [16],0.362 ± 0.15
same,promoter activity interaction Z-score,[2]; [17],0.61 ± 0.46
same,promoter activity interaction Z-score,[2]; [18],0.305 ± 0.046
same,promoter activity interaction Z-score,[2]; [19],0.522 ± 0.076
same,promoter activity interaction Z-score,[2]; [20],1.38 ± 0.23
same,promoter activity interaction Z-score,[2]; [21],2.58
same,promoter activity interaction Z-score,[3]; [8],0.0526 ± 0.12
same,promoter activity interaction Z-score,[3]; [9],0.103 ± 0.069
same,promoter activity interaction Z-score,[3]; [10],0.103 ± 0.15
same,promoter activity interaction Z-score,[3]; [11],0.0839 ± 0.0077
same,promoter activity interaction Z-score,[3]; [12],0.357 ± 0.041
same,promoter activity interaction Z-score,[3]; [13],0.0213 ± 0.081
same,promoter activity interaction Z-score,[3]; [14],0.102 ± 0.074
same,promoter activity interaction Z-score,[3]; [15],0.145 ± 0.035
same,promoter activity interaction Z-score,[3]; [16],0.699 ± 0.21
same,promoter activity interaction Z-score,[3]; [17],-0.00373 ± 0.096
same,promoter activity interaction Z-score,[3]; [18],0.459 ± 0.3
same,promoter activity interaction Z-score,[3]; [19],0.738 ± 0.034
same,promoter activity interaction Z-score,[3]; [20],1.71 ± 0.31
same,promoter activity interaction Z-score,[3]; [23],-0.484
same,promoter activity interaction Z-score,[3]; [21],0.834 ± 0.41
same,promoter activity interaction Z-score,[3]; [22],1.39 ± 0.35
same,promoter activity interaction Z-score,[4]; [8],0.322 ± 0.085
same,promoter activity interaction Z-score,[4]; [9],1.17 ± 0.67
same,promoter activity interaction Z-score,[4]; [10],0.656 ± 0.1
same,promoter activity interaction Z-score,[4]; [11],0.816 ± 0.3
same,promoter activity interaction Z-score,[4]; [12],0.855 ± 0.35
same,promoter activity interaction Z-score,[4]; [13],1.33 ± 0.85
same,promoter activity interaction Z-score,[4]; [14],0.692 ± 0.034
same,promoter activity interaction Z-score,[4]; [15],0.84 ± 0.13
same,promoter activity interaction Z-score,[4]; [16],0.351 ± 0.31
same,promoter activity interaction Z-score,[4]; [17],0.942 ± 0.49
same,promoter activity interaction Z-score,[4]; [18],0.448 ± 0.37
same,promoter activity interaction Z-score,[4]; [19],1.03 ± 0.34
same,promoter activity interaction Z-score,[4]; [20],0.599 ± 1.4
same,promoter activity interaction Z-score,[5]; [8],0.0602 ± 0.017
same,promoter activity interaction Z-score,[5]; [9],0.523 ± 0.036
same,promoter activity interaction Z-score,[5]; [10],0.5595 ± 0.0042
same,promoter activity interaction Z-score,[5]; [11],-0.174 ± 0.69
same,promoter activity interaction Z-score,[5]; [12],0.596 ± 0.45
same,promoter activity interaction Z-score,[5]; [13],0.0157 ± 0.15
same,promoter activity interaction Z-score,[5]; [14],0.269 ± 0.22
same,promoter activity interaction Z-score,[5]; [15],0.279 ± 0.33
same,promoter activity interaction Z-score,[5]; [16],-0.231 ± 0.16
same,promoter activity interaction Z-score,[5]; [17],0.0377 ± 0.16
same,promoter activity interaction Z-score,[5]; [18],-0.211 ± 0.45
same,promoter activity interaction Z-score,[5]; [19],0.0544 ± 0.43
same,promoter activity interaction Z-score,[5]; [20],-0.191
same,promoter activity interaction Z-score,[5]; [23],-0.499
same,promoter activity interaction Z-score,[6]; [8],-0.228 ± 0.044
same,promoter activity interaction Z-score,[6]; [9],-0.0397 ± 0.09
same,promoter activity interaction Z-score,[6]; [10],0.102 ± 0.24
same,promoter activity interaction Z-score,[6]; [11],0.373 ± 0.73
same,promoter activity interaction Z-score,[6]; [12],-0.0604 ± 0.21
same,promoter activity interaction Z-score,[6]; [13],0.0219 ± 0.021
same,promoter activity interaction Z-score,[6]; [14],-0.144 ± 0.099
same,promoter activity interaction Z-score,[6]; [15],0.298 ± 0.46
same,promoter activity interaction Z-score,[6]; [16],0.0076 ± 0.14
same,promoter activity interaction Z-score,[6]; [17],0.0786 ± 0.15
same,promoter activity interaction Z-score,[6]; [18],0.00948 ± 0.09
same,promoter activity interaction Z-score,[6]; [19],0.315 ± 0.021
same,promoter activity interaction Z-score,[6]; [20],-0.0601 ± 0.063
same,promoter activity interaction Z-score,[6]; [23],-0.197 ± 0.049
same,promoter activity interaction Z-score,[6]; [21],-0.131 ± 0.33
same,promoter activity interaction Z-score,[6]; [22],0.525 ± 0.4
same,promoter activity interaction Z-score,[7]; genetic background: wild type,-0.726 ± 1
same,promoter activity interaction Z-score,[7]; genetic background: ΔmarA,-0.59 ± 0.65
